Sampled rows, rich in hits. Any-hit rate of the full collection: about 5.3%.
12-hLO inh = inhibitors of human 12-lipoxygenase (ALOX12); P18054; purified 12-hLO, xylenol orange hydroperoxide absorbance; Potency, µM (top dose mostly 57.1 µM), inactives show top-dose activity change, negative = inhibition, actives largely listed as inhibitors; actives 0.12% (n = 150,000); note: potency is the fitted concentration of half-maximal effect; nearly all actives have a fitted effect of over 55% in size
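Hydroperoxide output read as Fe(III)-xylenol orange absorbance, 573-to-405 nm ratio, after 30 min reaction with 40 uM arachidonic acid. Enzyme: 150 nM purified human 12hLO, 15 min compound preincubation; 25 mM Hepes pH 7.0, room temperature.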
IMPase cell inh = membrane-permeable compound that blocks inositol monophosphatase | P97697 | CHO-M1 cells, IP1 accumulation, HTRF TR-FRET ratio | inhibition (IP1 accumulation), % at 46.1 µM | 120,000 tested, under 10 active | AID 901; active = well fitted curve in the direction sought with a large enough effect in the signal ratio, not every such curve was filed as active; inconclusive = small, poorly fitted or top-dose-only effect, or a change in a side signal; inactive = no such curve, though single readings can be large or run the other way; the % refers to the signal ratio;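 note: cells stimulated with carbachol in lithium chloride buffer; plate controls were DMSO basal wells for no effect and reference inhibitor wells for full effect; higher means more IMPase inhibition seen as more IP1 and lower FRET ratio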
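Elevated IP1 in lysates lowers TR-FRET signal (665/620 ratio and 620 channel reported). Cells were CHO-M1, given carbachol (50 uM as added) plus 50mM LiCl, pH 7.4, 30 min, 37C; compounds titrated up to 46 uM; AC50 by Hill equation.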
PNC inhibitor = perinucleolar compartment assembly inhibition | activity change (PNC), negative = inhibition, % at 10 µM | actives 3.1% (n = 140,000) | PC3M PTB-GFP, PNC prevalence imaging, 16 h; hits give low values | AID 2417;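 active = readout at or below -70, meaning at least 70% loss of cells showing the perinucleolar compartment, a nuclear body marking cancer cells; inconclusive = readout between -30 and a set limit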;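 note: plate controls were DMSO wells for no effect and camptothecin positive control wells for full effect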
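Read-out is percentage of cells bearing a perinucleolar compartment, from automated 20x imaging of fixed, Hoechst-stained PC3M PTB-GFP cells. Cells were seeded 4 h, then exposed 16 h to compound (23 nl of library stock) in duplicate plates.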
IMPase Li inh = membrane-permeable IMPase blocker, potentiated with lithium; CHO-M1 cells, IP1 TR-FRET (IP-One), carbachol + lithium; Potency, µM (series often up to 59.4 µM), for the others: at the highest dose activity, negative = IMPase inhibition, hits mostly inhibitors; actives 0.35% (n = 210,000);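 note: IP1 builds up when IMPase is blocked and the TR-FRET signal falls; potency is the fitted concentration of half-maximal effect; plate controls were basal vehicle for no effect and high inhibitor control for full effect; nearly all actives have a fitted effect of over 50% in size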
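CHO-M1, 2000 cells/well, 16–30 h culture; cpd + low Li+, 30 min 37C; lysis with d2-IP1/Eu-anti-IP1 Ab, 10 min RT; TR-FRET 665/620 ratio and 620 channel; AC50 via Hill.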
15-hLO-2 inh = blocks human 15-lipoxygenase 2 activity; O15296; Potency, µM (series often up to 57.1 µM), without a hit: top-dose activity change, negative = inhibition, hits mostly inhibitors; AID 881; actives 0.56% (n = 110,000); purified 15hLO-2, xylenol orange hydroperoxide absorbance; note: potency is the fitted concentration of half-maximal effect; nearly all actives have a fitted effect of over 60% in size
Target sequence (O15296 whole entry, looked up): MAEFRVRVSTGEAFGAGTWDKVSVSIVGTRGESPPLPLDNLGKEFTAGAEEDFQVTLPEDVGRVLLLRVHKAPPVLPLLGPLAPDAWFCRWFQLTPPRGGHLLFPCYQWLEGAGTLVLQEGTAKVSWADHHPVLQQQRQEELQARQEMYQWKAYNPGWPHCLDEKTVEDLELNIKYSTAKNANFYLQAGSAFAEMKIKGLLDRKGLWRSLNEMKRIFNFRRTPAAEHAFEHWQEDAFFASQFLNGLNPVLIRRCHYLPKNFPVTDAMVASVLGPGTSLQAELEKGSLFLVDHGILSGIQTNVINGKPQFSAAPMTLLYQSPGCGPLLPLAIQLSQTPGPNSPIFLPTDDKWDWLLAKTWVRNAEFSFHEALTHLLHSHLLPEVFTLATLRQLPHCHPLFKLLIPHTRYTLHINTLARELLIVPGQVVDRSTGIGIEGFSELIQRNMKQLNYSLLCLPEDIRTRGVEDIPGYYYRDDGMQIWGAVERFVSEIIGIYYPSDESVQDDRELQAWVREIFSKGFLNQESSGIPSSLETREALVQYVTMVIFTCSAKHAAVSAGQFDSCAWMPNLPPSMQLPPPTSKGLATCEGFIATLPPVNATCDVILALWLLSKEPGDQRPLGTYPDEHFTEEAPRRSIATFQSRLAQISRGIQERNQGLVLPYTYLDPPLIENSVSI
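Enzyme 50 nM, AA 45 uM, 25 mM Hepes pH 7.5 + 0.01% Triton X-100; cpd preinc 15 min RT, rxn 90 min RT; stop/detect with 200 uM XO + 300 uM Fe(II) in 50 mM H2SO4, 30 min; A573/A405.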
HPGD block = inhibitors of human 15-hydroxyprostaglandin dehydrogenase (HPGD); P15428; Potency, µM, for the others: at the highest dose activity change, negative = inhibition, usual class: inhibitors; actives 4.3% (n = 150,000); purified HPGD, NADH fluorescence kinetic, PGE2 substrate; active = well fitted inhibition curve with a large enough effect, not every such curve was filed as active; inconclusive = small, poorly fitted or top-dose-only effect, or another doubt; inactive = no such curve, though single readings can be large or run the other way; note: potency is the fitted concentration of half-maximal effect
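20 nM HPGD preincubated 15 min at room temperature with compound in 50 mM Tris-HCl pH 8, 0.01% Tween 20. Started with 1 mM NAD+ and 30 uM prostaglandin E2; NADH fluorescence (360/450 nm) read 5 times over 30-s intervals, last minus first.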
Starred values were filed as active, the others as inactive; ? = inconclusive; / = not tested or not shown; [ ] = another dose, or the depositor's remark. Unless noted, calls come from the whole dose curve; as a rule, active = well fitted curve in the direction sought with a large enough effect; inconclusive = small, poorly fitted or top-dose-only effect, or another doubt; inactive = no such curve, though single readings can be large; an effect the other way counts as inactive or inconclusive. Unless noted, % is set by controls: 0 for no effect and ±100 for the full control effect.

SMILES	12-hLO inh	IMPase cell inh	PNC inhibitor	IMPase Li inh	15-hLO-2 inh	HPGD block
COc1ccccc1-c1nc(Nc2ccncc2)c2ccccc2n1	/	/	/	11%	23%	/
O=C(OCc1cc2ccccc2[nH]c1=O)c1ccncc1	1%	?	-100*	4%	/	-13%
COc1cc2c(=O)n(CCc3ccccc3)c(=O)n(CC(=O)Nc3ccccc3)c2cc1OC	/	0	/	/	/	/
Cc1cn([C@H]2C[C@@H](N=[N+]=[N-])[C@@H](CO)O2)c(=O)[nH]c1=O	/	/	/	-4%	/	-9%
Cc1cc(C)cc(-n2ccnc2SCC(=O)Nc2ccc3c(c2)OCCO3)c1	-2%	?	-85*	31%[38.3 µM]	5%	-11%
CN(Cc1ccccc1)Cc1nc2c([nH]1)c(=O)n(C)c(=O)n2C	3%	1	-100*	6%	/	-6%
COc1ccc(Cl)cc1CSc1n[nH]c(C)n1	-2%	1	?	11%[38.3 µM]	1%	16µM*
Cc1c(Cl)cccc1-c1ccc(C(=O)Nc2ccc(F)cc2)o1	/	-10	/	/	/	/
CC1(C)CC(=O)C(C(c2ccncc2)C2C(=O)CC(C)(C)CC2=O)C(=O)C1	-2%	-5	-87*	-5%[38.3 µM]	0%	2%
O=C1c2cccc3c([N+](=O)[O-])ccc(c23)C(=O)N1c1ccccn1	12%	?	-105*	41%[38.3 µM]	?	28µM*
N#C/C(=C/c1ccc(Sc2nc3ccccc3[nH]2)o1)c1cccc(Br)c1	2%	10	-19	35%[38.3 µM]	26%	?
Cc1ccc(-c2nn(-c3ccccc3)cc2NC(=O)CCl)cc1	/	/	/	14%	/	/
CCOC(=O)CCCCNCc1ccccc1	9%	-7	-100*	-1%	/	-9%
CC(C)c1cc(=O)oc2c3c4c(cc12)CCCN4CCC3	-7%	2	5	-14%[38.3 µM]	6%	?
Cc1ccc(C(C)C)c(OCC(=O)Nc2c(C(=O)c3ccc(F)cc3)oc3ccccc23)c1	/	-5	/	/	/	/
N#CC(Cc1ccc(O)c(O)c1)C(=O)N1CCc2ccccc21 (stereo not drawn)	/	/	/	38%	/	28µM*
NC(=O)c1c(NC(=O)CCCC(=O)O)sc2c1CCCCCC2	6%	/	34	-12%	/	28µM*
Cc1csc(SCC(=O)c2cc(C)n(Cc3cccs3)c2C)n1	-8%	3	-10	14%[38.3 µM]	-12%	-10%
CNC(=O)c1sc(-c2ccccc2)nc1C	-1%	-5	-83*	20%[38.3 µM]	2%	?
COc1ccc(-c2noc(CN(C)S(=O)(=O)c3ccc(Cl)cc3)n2)cc1OC	-6%	6	-92*	31%[38.3 µM]	6%	-11%
O=S(=O)(c1cccs1)N1CCCc2cccc(O)c21	-5%	0	?	38%[38.3 µM]	3%	13µM*
O=C(NCCN1CCOCC1)c1ccc2c(c1)N(Cc1ccccc1)C(=O)CS2	-6%	12	22	27%[38.3 µM]	0%[2.29 µM]	-1%
O=P1(O)Oc2c(c(-c3ccccc3)cc3ccc4ccccc4c23)-c2c(-c3ccccc3)cc3ccc4ccccc4c3c2O1	/	/	/	10%	/	-23%
CSc1ccccc1C(=O)NCc1ccc2c(c1)OCO2	-6%	7	46	42%[38.3 µM]	12%	0.5µM*
CCOc1ccc(NC(=O)CSc2nc(C)c(C(=O)Nc3ccccc3)c(-c3ccc(Cl)cc3)c2C#N)cc1	/	-6	/	/	/	/
SMILES	12-hLO inh	IMPase cell inh	PNC inhibitor	IMPase Li inh	15-hLO-2 inh	HPGD block
O=C(Cc1cccs1)NC1C(=O)N2C(C(=O)[O-])=C(C[n+]3ccccc3)CSC12 (stereo not drawn)	-5%	/	/	11%	37%	32µM*
COc1cc(SC)ccc1C(=O)NC1CCCCC1	-23%	-1	-25	12%[38.3 µM]	?	22µM*
Cc1cc2cc(CNC(=O)CCC(=O)O)ccc2n1C	/	/	/	-22%	/	/
O=C(COc1ccc(Cl)cc1Cl)Nc1ccccc1NS(=O)(=O)c1cccs1	/	/	/	-23%	/	/
COc1cc2c(cc1OC)C(c1ccc(-c3ccc(Cl)cc3Cl)o1)=NCC2	-11%	11	?	12%[38.3 µM]	-3%	-4%
Cc1c(/C=N\NC(=O)c2ccc([N+](=O)[O-])cc2)cnn1C	6%	/	-109*	-8%	/	-11%
S=c1[nH]nc(-c2ccc3ccccc3n2)n1-c1ccc2ncccc2c1	-5%	/	-15	-3%	/	13µM*
O=C(c1ccccc1)N1CCc2ccccc21	-7%	2	0	36%[38.3 µM]	-7%	28µM*
O=C(Nc1nccs1)c1ccc2c(=O)n3c(nc2c1)CCCCC3	4%	-5	?	/	/	/
CCOC(=O)C1=C(O)C(=O)N(CCCn2ccnc2)C1c1ccc(OC)cc1 (stereo not drawn)	/	/	/	-4%	/	/
CCOC(=O)C(C)n1cnc2c1c(=O)[nH]c(=O)n2C (stereo not drawn)	-2%	2	-100*	1%	/	-19%
O=C(CCCc1nc2ccccc2s1)NC(c1ccccc1)c1ccccc1	-1%	-12	33	8%	/	-4%
CC(Sc1nc(-c2ccccc2)cc(C(F)(F)F)n1)C(=O)NCc1ccco1 (stereo not drawn)	5%	2	-17	34%[38.3 µM]	-7%	-11%
Cc1ccc2[nH]c(=O)c(CN(CCCN3CCOCC3)Cc3nnnn3C3CCCC3)cc2c1	-1%	-3	-100*	-4%[38.3 µM]	14%	-3%
Cc1ccccc1NC(=S)NCc1ccco1	1%	/	1	-2%	/	-14%
CC1CCCC(=C\c2ccccc2)/C1=N/O (stereo not drawn)	3%	/	2	-3%	/	3.2µM*
O=C(O)c1c(Cl)c(Cl)c(Cl)c(Cl)c1C(=O)N1CCCC1	4%	-8	19	20%[38.3 µM]	-1%	-1%
N#C[C@@H]1[C@@H]2C(=O)N(c3ccc4c(c3)OCCO4)C(=O)[C@@H]2C2c3ccccc3C=CN21 (stereo partly drawn)	0%	-3	-100*	10%	/	?
O=C(COc1cccnc1[N+](=O)[O-])Nc1cccc(S(=O)(=O)N2CCCCC2)c1	2%	6	?	3%	/	-25%
O=C(CSc1nnc(-c2cccnc2)o1)Oc1ccccc1	-3%	1	-25	-1%[38.3 µM]	0%	-12%
Cc1ccccc1OCc1nnc(SCc2cc(=O)[nH]c3ccccc23)n1-c1ccccc1	-4%	3	3	12%	/	-10%
COc1ccc(CCn2c(SCC(=O)Nc3cc(C)on3)nc3ccccc3c2=O)cc1OC	0%	-3	2	-8%[38.3 µM]	-17%	-2%
Cc1c(Cl)cccc1NC(=O)CN1CCN(CCN=CC2=C(O)CC(c3ccccc3)CC2=O)CC1 (stereo not drawn)	/	/	/	5%	/	/
O=C(CSCc1c(Cl)cccc1Cl)Nc1nccs1	-3%	9	-12	-14%[38.3 µM]	2%	20µM*
O=[N+]([O-])c1cccc(Cl)c1Cl	1%	/	/	-5%	4%	-12%
SMILES	12-hLO inh	IMPase cell inh	PNC inhibitor	IMPase Li inh	15-hLO-2 inh	HPGD block
COc1ccc(OCC(O)CN2CCN(c3ncccn3)CC2)cc1 (stereo not drawn)	5%	/	-122*	-2%	/	-13%
O=C(CSCc1ccccc1)Nc1nccs1	-3%	3	16	-6%[38.3 µM]	-3%	-9%
COc1ccc(C2C3=C(CCCC3=O)Nc3nc(C(F)(F)F)nn32)c(OC)c1OC (stereo not drawn)	-6%	6	-88*	6%[38.3 µM]	-1%	-12%
N#Cc1cc(C#N)c(N2CCN(c3ccccn3)CC2)nc1N	0%	1	57	28µM*	-5%	-8%
O=C(NC1CC1)c1ccc(F)cc1Cl	2%	-4	1	26%[38.3 µM]	-8%	20µM*
CCOC(=O)C1=C(C)NC(=O)NC1c1cn(-c2ccccc2)nc1-c1ccc(OC(C)C)cc1 (stereo not drawn)	/	9	/	/	/	/
CC[C@H](C)C(=O)O[C@H]1CCC=C2C=C[C@H](C)[C@H](CC[C@@H]3C[C@H](O)CC(=O)O3)C21 (stereo partly drawn)	/	/	/	5%	/	-8%

Source: PubChem
